Sampled rows, rich in hits. Any-hit rate of the full collection: about 21%.
CHX counter: Cycloheximide Counterscreen for Small Molecule Inhibitors of Shiga Toxin | cell reporter, cycloheximide protein synthesis inhibition counterscreen | max response, % | 300,000 compounds, 12% hits | AID 2314, 2010; in the data active = max response mostly above about 13%, no sharp cut-off; inactive = mostly below about 14%; note: read at 38.3 µM for the half of the compounds with a filed dose
HCV inhibitor: qHTS Assay for Inhibitors of Hepatitis C Virus (HCV); 340,000 compounds, 3.4% hits; AID 651820, 2012; Potency, µM (titrated, usually from 41.8 µM), most hits filed as inhibitors; Huh7.5.1 HCVcc-Cre infection, luciferase reporter, 44 h
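A cell-based infection assay in which seeded cells (1,000 per well) receive test compound after 4 h, are inoculated with HCVcc-Cre at approximately 0.5 moi, and are incubated 44 h before luminescence detection.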
Pf growth 48h: Primary qHTS for delayed death inhibitors of the malarial parasite plastid, 48 hour incubation | P. falciparum luciferase growth in erythrocytes, 48 h | AID 504832, 2011 | Potency, µM (highest dose often 28.7 µM), hits mostly inhibitors | 310,000 compounds, 5.9% hits
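Parasite viability was followed by luminescence of a genomically integrated firefly luciferase. Cultures held 0.1% parasitemia at 2% hematocrit (final), incubated under 5% CO2 at 37 C.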
Shiga inhibitor: A qHTS for Small Molecule Inhibitors of Shiga Toxin; 290,000 compounds, 9.2% hits; inhibition, % at 38.7 µM; Vero cells, Shiga toxin protein synthesis inhibition reporter; in the data active = inhibition mostly above about 28%, no sharp cut-off; inactive = mostly below about 43%
Pf growth 96h: Primary qHTS for delayed death inhibitors of the malarial parasite plastid, 96 hour incubation; P. falciparum luciferase reporter growth, 96 h; AID 504834, 2011; 320,000 compounds, 6.9% hits; Potency, µM (highest dose often 28.7 µM), most hits filed as inhibitors
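P. falciparum expressing integrated firefly luciferase, in erythrocytes at 2% hematocrit, 0.05% parasitemia, incubated with compounds 96 h at 37 C, 5% CO2. Growth inhibition read as loss of luminescence; two-generation exposure targets delayed-death apicoplast inhibitors.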
HCMV inh: qHTS Assay for inhibitors of the human cytomegalovirus (HCMV) | HFF cells, HCMV-luciferase reporter, 72 h; hits give low values | activity change, negative = inhibition, % at 57.5 µM | 410,000 compounds, 4.5% hits | AID 1259415, 2018; in the data active = activity change below about -60%; inconclusive = no clear call, values can overlap the other calls; inactive = above about -39%
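Human foreskin fibroblasts infected with luciferase-reporter HCMV at MOI 1 PFU/cell, compounds at two doses. Luciferase measured 72 h post infection; normalized to buffer-only basal and Salinomycin (10uM) controls.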
Of the large screens only hits and unclear results are named; the others gave an inactive call. Unless noted, calls come from the whole dose curve; as a rule, active = well fitted inhibition curve with a large enough effect; inconclusive = small, poorly fitted or top-dose-only effect, or another doubt; inactive = no such curve, though single readings can be large or run the other way.

O=C(CCN1C(=O)C2CC=C(Cl)CC2C1=O)NCc1ccccc1 (centres undefined)	none
CC(C)(C)C(O)C(Oc1ccc(Cl)cc1)n1cncn1 (centres undefined)	HCV inhibitor inconclusive, Pf growth 48h inconclusive
NC(=O)/C(=C/c1ccco1)C(N)=S	none
COc1ccc(Cn2c(O)c(C=Nc3ccccc3)c3ccccc3c2=O)cc1	Pf growth 48h inconclusive, Pf growth 96h inconclusive, HCMV inh -63.3
O=C(c1cc(NC(=O)C23CC4CC(CC(C4)C2)C3)cc(NC(=O)C23CC4CC(CC(C4)C2)C3)c1)N1CCCCC1	HCV inhibitor inconclusive, Pf growth 48h 1.9µM, Pf growth 96h 1.5µM (no result: HCMV inh)
CCc1nn(C(C)C(=O)Nc2cccc(C)c2C)c(=O)c2cc3occc3n12 (centres undefined)	HCV inhibitor 11.2µM, Pf growth 48h 9.28µM
COc1ccc(CC(C#N)(CO)c2nc3ccccc3[nH]2)cc1 (centres undefined)	Pf growth 48h inconclusive, Pf growth 96h 2.3µM
C=CCn1c2ccccc2c2nnc(SCC(=O)OC)nc21	none (no result: CHX counter, HCV inhibitor, Pf growth 48h, Shiga inhibitor, Pf growth 96h)
O=C(NCCCCC(NC(=O)C1CCCCC1)C(=O)O)c1ccccc1 (centres undefined)	Pf growth 48h inconclusive, Pf growth 96h 8.3µM
CC(=O)c1cccc(NC(=O)C(Sc2ncnc3ccccc23)c2ccccc2)c1 (centres undefined)	CHX counter 8.0, HCV inhibitor inconclusive, Pf growth 48h 11.7µM, Pf growth 96h 4.65µM
COc1cc(C2Nc3ccc4ncccc4c3C3=C2C(=O)CC(C)(C)C3)cc(OC)c1O (centres undefined)	Pf growth 48h inconclusive, HCMV inh -83 (no result: Pf growth 96h)
O=C(CN1C(=O)NC2(CCCC2)C1=O)NNC(=O)c1ccc(Cl)cc1	none (no result: CHX counter, Shiga inhibitor)
Cc1c(CNCc2ccc(Cl)cc2)c(C(=O)O)c(C)n1Cc1ccc(F)cc1	none (no result: CHX counter, HCV inhibitor, Pf growth 48h, Shiga inhibitor, Pf growth 96h)
CCCOc1cccc(NC(=O)c2c(-c3ccccc3)noc2C)c1	none
CN(C)S(=O)(=O)c1cccc(NC(=O)c2cccc(S(=O)(=O)N3CCc4ccccc43)c2)c1	HCV inhibitor 11µM, Pf growth 48h 5.9µM, Pf growth 96h 9.3µM, HCMV inh -95 (no result: CHX counter, Shiga inhibitor)
O=C(NCc1ccco1)c1ccc2c(c1)N(Cc1ccc(Cl)cc1)CCS2	CHX counter 8.3, HCV inhibitor 10µM, Pf growth 48h inconclusive, Shiga inhibitor 44.6, Pf growth 96h inconclusive, HCMV inh inconclusive
Cc1cc(NC(=O)Nc2ccc(F)cc2)no1	CHX counter 26, Shiga inhibitor 69, Pf growth 96h inconclusive
COc1ccc2c(c1)c1c(c(=O)n(Cc3ccccc3)c(=O)n1CC(=O)Nc1ccccc1OC)n2C	none (no result: CHX counter, HCV inhibitor, Pf growth 48h, Shiga inhibitor, Pf growth 96h)
O=C(Nn1c(SCc2ccccc2F)nc2ccsc2c1=O)c1ccccc1	Pf growth 96h 6.6µM
O=C(c1csc(Nc2ccccc2Cl)n1)N1CCCC1	CHX counter 53, Shiga inhibitor 108, Pf growth 96h 2.3µM, HCMV inh -93
CCc1ccc(-c2cc(C)no2)cc1S(=O)(=O)NCCc1ccccc1	CHX counter 35.4, HCV inhibitor inconclusive, Pf growth 96h inconclusive
COc1ccc(/C=C/C(=O)Nc2ccccc2F)cc1S(=O)(=O)N1CCOCC1	HCV inhibitor 10µM (no result: CHX counter, Pf growth 48h, Shiga inhibitor, Pf growth 96h)
O=C(Nc1ccc([N+](=O)[O-])cc1)C(c1ccccc1)c1ccccc1	none (no result: CHX counter, HCV inhibitor, Pf growth 48h, Shiga inhibitor, Pf growth 96h)
CC(=O)/C(C#N)=C1\NC(=O)C(Cc2cc(Cl)ccc2Cl)S1 (centres undefined)	Pf growth 48h inconclusive, HCMV inh -89.2
COc1cc2c(cc1OC)C(=O)N1[C@H]3c4cc(Cl)ccc4OC[C@@H]3[C@H](c3ccccc3)[C@]1(C)C(=O)N2	HCV inhibitor inconclusive, Pf growth 48h 15µM, Pf growth 96h 9.3µM, HCMV inh inconclusive (no result: CHX counter, Shiga inhibitor)
COc1cccc(/C=C/C(=O)c2ccc3c(c2)OCCO3)c1OC	CHX counter 47, HCMV inh -96 (no result: Shiga inhibitor)
COc1ccc(C2=[N+](C)CCn3cccc32)c(OC)c1	Pf growth 48h 2.1µM, Pf growth 96h 1µM, HCMV inh -96
O=C(c1cc2cc(Cl)ccc2oc1=O)N1CCCC1	none (no result: Pf growth 96h)

Screens: PubChem BioAssay, National Center for Advancing Translational Sciences (NCATS)
